DT40 TDP1 CPT = growth inhibition of DT40 Tdp1-/-;hTDP1 cells with camptothecin (screen for TDP1 inhibitors) | chicken DT40 Tdp1-/-;hTDP1 cells + 20 nM CPT, ATP luminescence, 48 h | Potency, µM (series often up to 46.2 µM), for the others: top-dose activity change, negative = growth inhibition, actives largely listed as inhibitors | hit rate 12% among 420,000; also: potency is read from the fitted curve at half-maximal effect; % is scaled to controls: 0 for no effect and ±100 for the full control effect; nearly all actives have a fitted effect of over 55% in size
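Chicken DT40 Tdp1-/- cells complemented with human TDP1, 400 cells/well, exposed to compounds plus 20 nM camptothecin for at least 48 h at 37 C; viability read as ATP content by CellTiter-Glo luminescence.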
HepG2 tox = HepG2 cytotoxicity, counter-screen for TGF-b inhibitors; HepG2 CAGA-GFP viability, ATP luminescence, 18 h; Potency, µM (series often up to 46.1 µM), without a hit: at the highest dose activity change, negative = cytotoxicity, hits mostly cytotoxic; hit rate 0.76% among 410,000; also: potency is read from the fitted curve at half-maximal effect
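CellTiter-Glo luminescence gave cytotoxicity after 18 hours at 37 degrees C. The cells were HepG2 CAGA-GFP in 1% FBS DMEM, stimulated with 500 pg/mL TGF-beta after compound addition. %Activity was normalised to no-cell wells (complete cell-killing) and DMSO (no toxicity), and curves were fitted and classified.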
ASM inhibitor = blocks human secretory acid sphingomyelinase. placental ASM, HMU-PC fluorogenic substrate, 60 min. Potency, µM (highest dose often 57.5 µM), for the others: at the highest dose activity change, negative = inhibition, hits mostly inhibitors. hit rate 0.006% among 340,000. AID 504937; also: potency is read from the fitted curve at half-maximal effect
Target sequence (P17405 47-631 limits assumed): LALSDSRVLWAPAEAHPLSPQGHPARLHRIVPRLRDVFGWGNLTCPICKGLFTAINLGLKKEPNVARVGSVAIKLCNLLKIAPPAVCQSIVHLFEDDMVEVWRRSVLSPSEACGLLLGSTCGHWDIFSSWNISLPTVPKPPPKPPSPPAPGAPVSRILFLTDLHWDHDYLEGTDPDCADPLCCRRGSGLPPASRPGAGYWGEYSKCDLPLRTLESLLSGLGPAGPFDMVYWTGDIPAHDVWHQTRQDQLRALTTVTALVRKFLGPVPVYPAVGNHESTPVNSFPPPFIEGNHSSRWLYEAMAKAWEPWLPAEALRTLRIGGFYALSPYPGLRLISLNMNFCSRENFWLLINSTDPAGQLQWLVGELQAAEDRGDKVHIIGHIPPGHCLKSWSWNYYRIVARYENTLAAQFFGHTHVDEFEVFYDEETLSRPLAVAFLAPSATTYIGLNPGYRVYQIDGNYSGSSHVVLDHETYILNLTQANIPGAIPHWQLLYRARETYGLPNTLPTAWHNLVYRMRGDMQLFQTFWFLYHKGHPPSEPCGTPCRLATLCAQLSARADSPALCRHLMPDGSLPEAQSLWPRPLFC
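Human placenta-derived ASM preincubated with compound 10 min at room temperature, then reacted with 9 uM (final) fluorogenic HMU-PC substrate for 60 min at 37 C. Stop solution raises pH to 10; fluorescence read at Ex 386/Em 447 nm.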
TGFb inhibitor = blocks TGF-b signaling; AID 588855; Potency, µM (titrated, usually from 46.1 µM), without a hit: at the top dose activity, negative = inhibition, actives largely listed as inhibitors; HepG2 CAGA-GFP TGF-b/SMAD3 reporter, GFP fluorescence, 18 h; TGF-beta stimulated, 500 pg/mL final; hit rate 1.2% among 410,000; also: potency is read from the fitted curve at half-maximal effect; % is scaled to controls: 0 for no effect and ±100 for the full control effect; nearly all actives have a fitted effect of over 65% in size
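HEPG2 CAGA-GFP cells (1000/well, DMEM with 1% FBS) were pre-incubated 2 h at 37 degrees C, given compound by pin tool, then stimulated with TGF-beta at 500 pg/mL final for 18 h before per-cell GFP fluorescence imaging.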
IL1B secr inh = blocks inflammasome-driven IL-1 beta release; AID 743279; THP-1 LPS/ATP IL-1B secretion, AlphaLISA, 16 h; stronger effect = lower value; activity change, % at 57.5 µM; hit rate 4.7% among 360,000; in the data active = activity change below about -50%; inconclusive = mostly about -30% to -49%; also: % is scaled to controls: 0 for no effect and ±100 for the full control effect
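Secreted IL-1B measured by AlphaLISA bead assay after 16 h compound exposure of THP-1 cells; compounds (final up to 57.5 uM) added 1 h before LPS (250 ng/mL) and ATP (1.25 mM) stimulation; lower signal means less secretion.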
DT40 TDP1 no CPT = qHTS for Inhibitors of human tyrosyl-DNA phosphodiesterase 1 (TDP1): qHTS in cells in absence of CPT. Potency, µM (doses to about 46.2 µM), for the others: top-dose activity change, negative = growth inhibition, most hits filed as inhibitors. DT40 Tdp1-/- hTDP1 cells, no CPT, ATP luminescence, 48 h. hit rate 15% among 420,000; also: potency is read from the fitted curve at half-maximal effect; % is scaled to controls: 0 for no effect and ±100 for the full control effect; nearly all actives have a fitted effect of over 55% in size
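Growth of hTDP1-complemented DT40 Tdp1-knockout cells is measured by ATP luminescence after at least 48 hr compound exposure at 37 °C, with DMSO substituting for the 20 nM CPT used in the parallel screen.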
The depositor's hits bear a star; i = inactive; u = inconclusive; x = no result given; ! = not confirmed by another sample. Shown are actives, neighbours in structure and some others; about 19% of the full set was active somewhere. Unless noted, calls follow the shape of the dose curve; as a rule, active = well fitted curve in the direction sought with a large enough effect; inconclusive = small, poorly fitted or top-dose-only effect, or another doubt; inactive = no such curve, though single readings can be large; an effect the other way counts as inactive or inconclusive.

SMILES	DT40 TDP1 CPT	HepG2 tox	ASM inhibitor	TGFb inhibitor	IL1B secr inh	DT40 TDP1 no CPT
ClCCN(CCCl)c1ccc(/C=C/c2ccnc3ccccc23)cc1	4µM*	-33%	x	-11%	x	3.5µM*
c1ccc(C2CN3CCC2CC3)cc1 (stereo unspecified)	5%	-121%	2%	0%	0	-4%
Cc1[nH]c2ccc(OC(F)(F)F)cc2c1CCNCc1cccc([N+](=O)[O-])c1	u	i	-4%	u	-95*	13µM*
C[C@H]1CN([C@@H](C)CO)C(=O)c2cc(NC(=O)C3CCCCC3)ccc2O[C@H]1CN(C)Cc1ccc(-c2ccccc2)cc1	u	-19%	-10%	u	-6	u
O=c1c2cc(N3CCOCC3)ccc2[nH]c(=S)n1Cc1ccc(Cl)cc1	21µM*	1%	43%	0%	0	15µM*
CN1CCN(c2nc3ccccc3o2)CC1	14%	2%	1%	-4%	39	-1%
CCCCn1nnnc1C(C1CC1)N1CCC(n2c(=O)[nH]c3ccccc32)CC1 (stereo unspecified)	u	-46%	x	-25%	-15	u
CN1CC[C@@]2(CCCN(C(=O)c3ccncc3)C2)C1	-6%	x	x	x	x	-15%
CN/C=C(/Cl)P(=O)(OC(C)C)OC(C)C	7%	-17%	8%	-1%	6	13%
Cn1cc(/C=C(\C(=O)O)C(C(=O)O)=C2CCCCC2)c2ccccc21	23µM*	44%	7%	41%	40	15µM*
c1ccc(-c2ccc(-c3n(-c4ccccn4)c4ccccc4[n+]3-c3ccccn3)cc2)cc1	5.8µM*	-7%	-2%	18µM*	-10	8.2µM*
COc1cccc(N2C(=O)/C(=C/c3ccc(C)o3)C(=O)NC2=S)c1	15µM*	-1%	-7%	-4%	5	15µM*
CCn1ccnc1CN1CCCC(C(=O)c2ccc(SC)cc2)C1 (stereo unspecified)	u	-32%	5%	-27%	-1	18µM*
COc1ccc(-n2c(CNCCc3ccc(C)cc3)nc3ccccc3c2=O)cc1	u	-84%	-2%	-15%	-4	u
CN(C)C(CNC(=O)Cc1ccc(Br)cc1)c1ccccc1 (stereo unspecified)	6%	-9%	24%	-4%	-13	-22%
COC(=O)C1C2CC[C@@H](CC1OC(=O)c1ccccc1)N2 (stereo partly specified)	-2%	2%	4%	20%	4	-1%
C(=NN1CCCCCC1)c1c[nH]c2ccccc12	0%	-4%	2%	9%	8	-17%
O=C1C(=Cc2ccccc2)N2CCC1CC2	-12%	10%	-2%	4%	-25	-23%
CC(=O)[C@@]1(O)CC[C@H]2[C@@H]3CCC4=CC(=O)CC[C@]4(C)C3(F)[C@@H](O)C[C@@]21C (stereo partly specified)	13%	x	x	x	x	-14%
CNC(=O)Oc1cccc2c1OC(C)(C)O2	u	-41%	5%	0%	-1	u
CCN1/C(=C\C=C\C2=[N+](CC)c3ccccc3C2(C)C)C(C)(C)c2ccccc21	0.092µM*	-62%	-19%	u	-98*	0.15µM*
COc1ccc(C)cc1NC(=O)Cn1c(=O)oc2cc(S(=O)(=O)N3CCCCC3)ccc21	u	-34%	x	-24%	x	15µM*
COC(=O)C1=C(c2cccc(OCc3ccccc3)c2)C[C@@H]2CC[C@H]1N2C(=O)NCCN1CCOCC1	16µM*	-4%	1%	0%	-13	u
Cc1nn(C(C)(C)C)c(C)c1/C=N/OC(=O)Nc1ccc(Cl)cc1	u	-34%	-18%	u	-94*	u
Cc1cccc(CSc2nc3c(cc2C#N)CN(C)CC3)c1	6%	-2%	0%	-21%	6	2%
SMILES	DT40 TDP1 CPT	HepG2 tox	ASM inhibitor	TGFb inhibitor	IL1B secr inh	DT40 TDP1 no CPT
C=CCC1=C(C)C(OC(=O)C2C(C=C(C)C)C2(C)C)CC1=O (stereo unspecified)	u	x	x	x	x	24µM*
CCn1c(O)c(N=Nc2cccc(S(=O)(=O)N3CCOCC3)c2)c(=O)n(CC)c1=S	-10%	4%	-10%	1%	u	-14%
O=C(Nc1ccccc1)N1CC2(CCN(C(=O)Oc3ccccc3)CC2)C1	-16%	x	x	x	x	-11%
COc1ccc(CC2(CCc3ccncc3)C(=O)NC(=O)NC2=O)cc1OC	-18%	-11%	-6%	-9%	14	-18%
C=CCc1ccc(OC)cc1	3.7µM*!	-11%	1%	0%	23	u
CC(C)NCC(O)COc1cccc2[nH]ccc12 (stereo unspecified)	u	x	x	x	x	-19%
C=C(Cl)CSC(=S)N(CC)CC	5.2µM*	-19%	3%	2%	6	3.3µM*
COC(=O)C1=C(c2ccc(OCc3ccccc3)c(F)c2)C[C@@H]2CC[C@H]1N2C	u	-29%	x	6%	-25	23µM*
CCCCn1nnnc1C(CCc1ccccc1)N1CCC(n2c(=O)[nH]c3ccccc32)CC1 (stereo unspecified)	12µM*	1%	x	u	-56*	12µM*
CCOC(=O)C1(c2ccccc2)CCN(CCc2ccc(NC(=O)CCC(=O)O)cc2)CC1	36%	1%	1%	8%	3	4%
CC(C)C[C@H]1C(=O)N2CCCC2[C@]2(O)O[C@](NC(=O)[C@@H]3C=C4c5cccc6[nH]cc(c56)CC4N(C)C3)(C(C)C)C(=O)N12 (stereo partly specified)	u	0%	34%	3%	-7	16µM*
Cc1ccccc1S(=O)(=O)N1C[C@H]2[C@H]3C(=O)N(C4CCCCC4)C(=O)[C@H]3CC(=O)[C@H]2[C@@H]1c1ccc(Cl)cc1	u	-22%	x	u	u	u
Cc1ccnc(NC(=O)Cn2c(=O)oc3cc(S(=O)(=O)N4CCCC4)ccc32)c1	-2%	-48%	2%	-26%	20	1%
O=C1Nc2ccc(Cl)cc2C(c2ccccc2Cl)=NC1O (stereo unspecified)	u	x	x	x	x	-95%
OC(c1ccc(F)cc1)(c1ccc(F)cc1)[C@@H]1CCCN1	u	-24%	1%	20%	-27	16µM*
CC(C)=CC1C(C(=O)OCc2cccc(Oc3ccccc3)c2)C1(C)C (stereo unspecified)	-10%	x	x	x	x	-4%
CC(CC(C#N)(c1ccccc1)c1ccccc1)N(C)C (stereo unspecified)	u	-18%	-1%	2%	-17	u

Screens: PubChem, National Center for Advancing Translational Sciences (NCATS)
